# Laboratory results from PubChem BioAssay.
# “And” between values parts separate entries of the source, which are not always exact repeats. Equal values may be shown once. Inconclusive results are not listed. The source made the active and inactive calls.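 Rule for the calls, unless noted: active = normalized viability below 100% at a tested concentration; inactive = the rest.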
# Tests used:
# [1] = drug combination growth inhibition, ovarian cancer – cell-based, oncology-focused library, rucaparib conditional, profiling panel (AID 1508598); settings: patient-derived ovarian cancer cells, CellTiter-Glo viability, 144 h, stronger effect = lower value
# [2] = biological target: NAD(+) hydrolase SARM1 (Homo sapiens) (UniProt Q6SZW1); assay: blocking NAD cleavage by SARM1 SAM-TIR – cell lysate, NAD-Glo luminescence (AID 1508614;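 active = compound whose remaining NAD level is above about 45 nM, limit read from the data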;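 note: higher remaining NAD means stronger inhibition of SARM1 NADase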); settings: SAM-TIR HEK293T lysate NADase, at 1 µM, stronger effect = higher value
# [3] = galactose survival enhancers in mitochondrial complex I cybrids – cell-based, galactose medium, ATP luminescence, primary screen (AID 1645843;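 active = z-score of at least 1.8 in each of two replicates, scored against plate mean and spread of sample wells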;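 note: positive z means more ATP and so rescue of galactose-driven cybrid death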); settings: complex I mutant cybrid cells, 72 h, stronger effect = higher value
# [4] = growth inhibition, single agent or in combination, cell-based, chromothripsis tumors, cisplatin or BGB combos (AID 1671449; in the data active = inhibition above about 80%;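 note: cells exposed for 96 hours; 0% = vehicle DMSO and 100% = killing by high DMSO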); settings: LFS_MB_P medulloblastoma cells
# [5] = growth inhibition, single agent and combos, cell-based, chromothripsis tumors, cisplatin or BGB combos (AID 1671450; in the data active = inhibition above about 80%;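 note: cells exposed to compound for four days; 0% = vehicle DMSO and 100% = cell killing by high DMSO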); settings: HDN33 neuroblastoma cells, stronger effect = higher value
# [6] = growth inhibition, single agents and combos, ICB984, cell-based, cisplatin or BGB combos, synergistic combos for chromothripsis tumors (AID 1671451; call rule not given here;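 note: cells exposed for 96 hours before readout; 0% = vehicle DMSO and 100% = killing by high DMSO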); settings: ICB984 medulloblastoma cells, drug combinations, stronger effect = higher value
# [7] = growth inhibition, single agents and combos, LFS_MB_1R, cell-based, cisplatin or BGB combos, synergistic combos for chromothripsis tumors (AID 1671452; in the data active = inhibition above about 80%;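 note: cells exposed for 96 hours before readout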); settings: LFS_MB_1R medulloblastoma cells, stronger effect = higher value
# [8] = growth inhibition, single agents and combos, HTB85, cell-based, BGB or cisplatin IC20 combos, synergistic combos for chromothripsis tumors (AID 1671453; in the data active = inhibition above about 80%;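 note: cells exposed for 96 hours before readout; 0% = vehicle DMSO and 100% = high DMSO killing control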); settings: HTB85 osteosarcoma cells, drug combinations, stronger effect = higher value
# [9] = growth inhibition, single agents and combos, CRL2098, cell-based, BGB or cisplatin IC20 combos, synergistic combos for chromothripsis tumors (AID 1671454; in the data active = inhibition above about 80%;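 note: cells exposed for 96 h before readout; 0% = vehicle DMSO and 100% = killing by high DMSO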); settings: CRL2098 osteosarcoma cells, drug combinations, stronger effect = higher value
# [10] = growth inhibition, single agents and combos, HD-MB03, cell-based, BGB or cisplatin IC20 combos, synergistic combos for chromothripsis tumors (AID 1671455; in the data active = inhibition above about 83%;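 note: 0% = vehicle DMSO and 100% = high DMSO as cytotoxic control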); settings: HD-MB03 medulloblastoma cells, stronger effect = higher value
# [11] = viability loss in pontine glioma line – cell-based, SU-DIPG-XXV, MIPE5.0, CellTiter-Glo, qHTS, dose response (AID 1347065; cut-off not given, nearly all actives have AC50 up to about 26 µM;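 note: cells exposed to compound for 48 hours before ATP readout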); settings: CellTiter-Glo ATP luminescence
# [12] = growth inhibition of DIPG cells – cell-based, MIPE4.0 library, CellTiter-Glo luminescence, qHTS (AID 1347066; cut-off not given, nearly all actives have AC50 up to about 30 µM;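 note: cells exposed to compound for 48 hours before readout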); settings: SU-DIPG-VI viability, CellTiter-Glo ATP luminescence
# [13] = JHH-DIPG-1 glioma cell viability, MIPE5.0 library, CellTiter-Glo luminescence, qHTS (AID 1347067; cut-off not given, nearly all actives have AC50 up to about 26 µM;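 note: cells exposed to compound for 48 hours before readout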); settings: JHH-DIPG-1 glioma viability, CellTiter-Glo ATP luminescence
# [14] = growth inhibition of DIPG cells – cell-based, MIPE5.0 library, qHTS (AID 1347068; cut-off not given, nearly all actives have IC50 up to about 30 µM); settings: SU-DIPG-XXV viability
# [15] = blockers of cellular phospholipid synthesis – cell-based, LOPAC library, screen 4, primary screen (AID 1347384; call rule not given here); settings: animal cells, phospholipid biosynthesis inhibition screen; at 10 µM
# [16] = MELAS cybrid and Rieske KO viability enhancers – cell-based, MELAS cybrids, Rieske KO mouse fibroblasts, CellTiter-Glo, primary screen (AID 1508586;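 active = mean z-score across replicates of 1.96 or higher in either the MELAS or the Rieske mutant cell line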;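 note: z relative to plate mean and SD of compound and empty wells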); settings: low glucose
# [17] = biological target: Mitogen-activated protein kinase 7 (Homo sapiens) (UniProt Q13164); assay: Gal4-ERK5 driven luciferase induction – cell-based, HTS, primary screen (AID 1508626;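 active = luciferase signal above three times the same-plate solvent-only control wells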;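 note: luciferase driven by Gal4-ERK5 fusion binding five Gal4 sites before minimal TATA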); settings: HeLa Gal4-ERK5 transactivation, 18 h, at 5 µM, stronger effect = higher value
# [18] = measured here: combination with BGB IC40, at 0.05 µM
# [19] = MELAS cybrid survival, CellTiter-Glo 48 h, stronger effect = higher value
# [20] = Rieske KO mouse fibroblast survival, CellTiter-Glo 72 h
# Sequence of Mitogen-activated protein kinase 7 (Homo sapiens) (Q13164 whole entry, looked up, the tested form may be a part): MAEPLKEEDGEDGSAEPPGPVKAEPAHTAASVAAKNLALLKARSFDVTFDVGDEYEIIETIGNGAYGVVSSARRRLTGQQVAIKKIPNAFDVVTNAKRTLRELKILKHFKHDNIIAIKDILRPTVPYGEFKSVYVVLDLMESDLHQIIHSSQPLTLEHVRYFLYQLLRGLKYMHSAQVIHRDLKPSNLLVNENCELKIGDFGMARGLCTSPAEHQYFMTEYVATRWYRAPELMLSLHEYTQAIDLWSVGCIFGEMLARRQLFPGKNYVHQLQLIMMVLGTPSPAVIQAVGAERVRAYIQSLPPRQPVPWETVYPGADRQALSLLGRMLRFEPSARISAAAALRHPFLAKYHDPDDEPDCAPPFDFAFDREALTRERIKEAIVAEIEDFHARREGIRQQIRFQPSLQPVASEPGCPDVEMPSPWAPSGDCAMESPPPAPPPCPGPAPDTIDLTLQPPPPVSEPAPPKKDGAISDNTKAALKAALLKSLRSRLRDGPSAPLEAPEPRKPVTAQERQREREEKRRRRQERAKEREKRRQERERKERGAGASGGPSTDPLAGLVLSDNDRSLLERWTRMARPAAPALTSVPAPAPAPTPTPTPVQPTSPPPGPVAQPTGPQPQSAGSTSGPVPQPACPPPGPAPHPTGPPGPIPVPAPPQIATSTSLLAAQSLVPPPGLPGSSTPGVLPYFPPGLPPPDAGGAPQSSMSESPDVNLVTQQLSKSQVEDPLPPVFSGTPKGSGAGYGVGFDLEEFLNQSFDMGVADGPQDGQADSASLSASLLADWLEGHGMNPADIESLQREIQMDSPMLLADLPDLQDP
# Sequence of NAD(+) hydrolase SARM1 (Homo sapiens) (Q6SZW1 whole entry, looked up): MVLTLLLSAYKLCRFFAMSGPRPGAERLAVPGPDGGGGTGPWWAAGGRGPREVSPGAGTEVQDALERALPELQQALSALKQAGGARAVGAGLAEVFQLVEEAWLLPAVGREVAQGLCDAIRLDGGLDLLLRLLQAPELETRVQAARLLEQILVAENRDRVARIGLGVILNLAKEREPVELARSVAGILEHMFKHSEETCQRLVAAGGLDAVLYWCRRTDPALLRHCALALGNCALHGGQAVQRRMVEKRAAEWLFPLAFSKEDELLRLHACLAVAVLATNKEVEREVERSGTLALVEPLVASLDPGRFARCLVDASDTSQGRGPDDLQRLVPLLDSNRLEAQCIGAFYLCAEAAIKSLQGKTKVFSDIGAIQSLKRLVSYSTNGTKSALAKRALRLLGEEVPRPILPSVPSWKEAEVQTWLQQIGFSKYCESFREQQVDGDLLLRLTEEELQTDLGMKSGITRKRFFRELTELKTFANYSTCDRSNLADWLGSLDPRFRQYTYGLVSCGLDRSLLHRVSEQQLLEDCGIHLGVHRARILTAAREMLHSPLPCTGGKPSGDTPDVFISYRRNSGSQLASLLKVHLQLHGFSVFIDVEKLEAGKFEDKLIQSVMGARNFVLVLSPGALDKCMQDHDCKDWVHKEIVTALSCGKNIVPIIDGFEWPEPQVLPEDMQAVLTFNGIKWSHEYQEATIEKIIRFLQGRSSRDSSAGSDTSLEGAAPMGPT
smiles,measurement,setting,value
Cn1nnc2c(C(N)=O)ncn2c1=O,viability,"[1]; at 0.313 µM, OCI-C5x cells, without rucaparib",104% (inactive)
same,viability,"[1]; at 0.313 µM, OCI-P5x cells, with rucaparib 20 µM, 100% = cells with rucaparib alone",111% (inactive)
same,viability,"[1]; at 0.313 µM, OCI-P5x cells, without rucaparib",109% (inactive)
same,viability,"[1]; at 1.25 µM, OCI-C5x cells, with rucaparib 10 µM, 100% = cells with rucaparib alone",108% (inactive)
same,viability,"[1]; at 1.25 µM, OCI-C5x cells, without rucaparib",90.4% (active)
same,viability,"[1]; at 1.25 µM, OCI-P5x cells, with rucaparib 20 µM, 100% = cells with rucaparib alone",106% (inactive)
same,viability,"[1]; at 1.25 µM, OCI-P5x cells, without rucaparib",110% (inactive)
same,viability,"[1]; at 5 µM, OCI-C5x cells, with rucaparib 10 µM, 100% = cells with rucaparib alone",96.4% (active)
same,viability,"[1]; at 5 µM, OCI-C5x cells, without rucaparib",92.7% (active)
same,viability,"[1]; at 5 µM, OCI-P5x cells, with rucaparib 20 µM, 100% = cells with rucaparib alone",95.5% (active)
same,viability,"[1]; at 5 µM, OCI-P5x cells, without rucaparib",114% (inactive)
same,remaining NAD,[2],10 nM (inactive)
same,z-score,[3],-0.305 (inactive) and -0.09 (inactive) and 0.155 (inactive)
same,inhibition,"[4]; at 0.5 µM, stronger effect = higher value",-17.4% (inactive) and 18.8% (inactive)
same,inhibition,"[4]; measured here: combination with BGB IC20, at 0.005 µM",-10.2% and -21.6%
same,inhibition,"[4]; measured here: combination with BGB IC40, at 0.005 µM",14.1% and -10.5%
same,inhibition,[4]; [18],2.17% and -11.4%
same,inhibition,"[4]; measured here: combination with cisplatin, at 0.5 µM, stronger effect = higher value",-29.5% and 9.38%
same,inhibition,"[4]; measured here: combination with cisplatin, at 5 µM, stronger effect = higher value",-24.1% and -22.5%
same,inhibition,"[5]; BGB combo, at 5 µM",22.2% and -9.06%
same,inhibition,[5]; at 0.5 µM,13.3% (inactive) and -1.85% (inactive)
same,inhibition,"[5]; cisplatin combo, at 5 µM",6.08% and -19.1%
same,inhibition,"[5]; measured here: with BGB IC20 combination, at 0.5 µM",17.6% and 6.04%
same,inhibition,"[5]; measured here: with cisplatin IC20 combination, at 0.5 µM",10.1% and -5.64%
same,inhibition,"[5]; single agent, at 5 µM",14.8% and -8.19%
same,inhibition,"[6]; BGB IC20 combo, at 0.005 µM",-9.22% and 1.55%
same,inhibition,"[6]; BGB IC40 combo, at 0.005 µM",-2.52% and -17.2%
same,inhibition,"[6]; BGB IC40 combo, at 0.05 µM",-13.6% and -3.32%
same,inhibition,[6]; at 0.5 µM,-14.5% (inactive) and -3.73% (inactive)
same,inhibition,"[6]; cisplatin combo, at 0.05 µM",-17.6% and -3.32%
same,inhibition,"[6]; cisplatin combo, at 0.5 µM",-0.899% and 2.38%
same,inhibition,"[6]; cisplatin combo, at 5 µM",-10.6% and -15.5%
same,inhibition,"[6]; measured here: 5 uM single agent, at 5 µM",10.8% and -28.4%
same,inhibition,[7]; at 0.5 µM,-13.9% (inactive) and 3.35% (inactive)
same,inhibition,[7]; [18],-9.42% and 8.49%
same,inhibition,"[7]; measured here: combination with cisplatin, at 0.5 µM",-8.99% and 3.26%
same,inhibition,"[7]; measured here: combination with cisplatin, at 5 µM",-56.8% and -3.5%
same,inhibition,[8]; at 0.5 µM,6.66% (inactive) and -23.3% (inactive)
same,inhibition,"[8]; measured here: with BGB IC20, at 0.5 µM",9.09% and -44.6%
same,inhibition,"[8]; measured here: with BGB IC20, at 5 µM",6.52% and -4.64%
same,inhibition,"[8]; measured here: with cisplatin IC20, at 0.5 µM",-3.99% and -22.6%
same,inhibition,"[8]; measured here: with cisplatin IC20, at 5 µM",-15.9% and 29.4%
same,inhibition,"[8]; single agent, at 5 µM",7.64% and -1.96%
same,inhibition,[9]; at 0.5 µM,-9.21% (inactive) and -17.1% (inactive)
same,inhibition,"[9]; measured here: combination with BGB at IC20, at 0.5 µM",-17.8% and -2.5%
same,inhibition,"[9]; measured here: combination with cisplatin at IC20, at 0.5 µM",7.75% and -28.9%
same,inhibition,[10]; at 0.5 µM,-0.81% (inactive) and -5.74% (inactive)
same,inhibition,"[10]; measured here: combo with BGB at IC20, at 0.5 µM",-12.4% and -6.59%
same,inhibition,"[10]; measured here: combo with cisplatin at IC20, at 0.5 µM",4.26% and -10.3%
CN1CCC(=C2c3ccccc3CC(=O)c3sccc32)CC1,outcome,[11],inactive
same,outcome,[12],inactive
same,outcome,[13],inactive
same,outcome,[14],inactive
same,outcome,[15],inactive
same,z-score,[16]; [19],-0.303 (inactive) and -0.251 (inactive) and -0.573 (inactive)
same,z-score,[16]; [20],-0.862 and -0.369 and 0.333
same,remaining NAD,[2],10 nM (inactive)
same,luciferase signal,[17],76 AU (inactive)
Cc1cc(C(C)(C)C)cc(C)c1CC1=NCCN1,outcome,[11],inactive
same,outcome,[12],inactive
same,outcome,[13],inactive
same,outcome,[14],inactive
same,outcome,[15],inactive
same,z-score,[16]; [19],0.304 (inactive) and -0.439 (inactive) and 0.446 (inactive)
same,z-score,[16]; [20],0.616 and -0.336 and 0.511
same,remaining NAD,[2],10 nM (inactive)
same,luciferase signal,[17],44 AU (inactive)
same,z-score,[3],-0.37 (inactive) and 0.085 (inactive)
CC1(C)NC(=O)N(c2ccc([N+](=O)[O-])c(C(F)(F)F)c2)C1=O,outcome,[11],inactive
same,outcome,[12],inactive
same,outcome,[13],inactive
same,outcome,[14],inactive
same,outcome,[15],inactive
same,z-score,[16]; [19],1.34 (inactive)
same,z-score,[16]; [20],-0.252
same,remaining NAD,[2],10 nM (inactive)
same,luciferase signal,[17],100 AU (inactive)
same,z-score,[3],-0.59 (inactive) and -0.55 (inactive)
